In PubChem BioAssay AID1159580 (chemical genetic matrix, 2015):
Several values for one entry are separate records, joined by “and”; a condition that tells them apart may be missing. Equal entries are not always repeated. Out of some 5,500 compounds screened, about 2,000 (36%) were called active. Roughly 18% stayed inconclusive and do not appear here. Cut-off read from the data, not from the text of the source: active = normalized growth mostly below about 0.91 (no sharp cut-off); inconclusive = no clear call, values can overlap the other calls; inactive = mostly above about 0.92. Some of the results follow.

Assay: chemical genetic growth profiling, strain panel (AID 1159580);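 note: tested at 20 µM; growth read once vehicle control cultures reached saturation at 30 °C; 1 = growth at the plate median or of vehicle wells; lower values mean less growth of the strain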
Details: S. cerevisiae deletion strains, growth OD

Measured: normalized growth

CC(=O)N[C@@H](Cc1c[nH]c2ccccc12)C(=O)O
inactive: locus YAL013W, strain DEP1, hits give low values 1.01 | locus YAL021C, strain ccr4, hits give low values 0.991 | locus YAL026C, strain drs2, hits give low values 0.978 | locus YAL030W, strain snc1, hits give low values 0.999 | locus YBL061C, strain skt5, hits give low values 0.975 | locus YBR009C, strain hhf1, hits give low values 1.03 | locus YBR021W, strain FUR4, hits give low values 0.998 | locus YBR023C, strain chs3, hits give low values 0.996 | locus YBR171W, strain sec66, hits give low values 0.977 | locus YBR229C, strain ROT2, hits give low values 1 | locus YBR231C, strain swc5, hits give low values 0.981 | locus YBR279W, strain paf1, hits give low values 0.982 | locus YCL011C, strain gbp2, hits give low values 0.982 | locus YCL016C, strain dcc1, hits give low values 0.97 | locus YCL029C, strain bik1, hits give low values 1.03 | locus YCL061C, strain MRC1, hits give low values 0.991 | locus YCL069W, strain vba3, hits give low values 0.979 | locus YCR088W, strain abp1, hits give low values 0.992 | locus YDL005C, strain med2, hits give low values 0.971 | locus YDL035C, strain GPR1, hits give low values 1.01 | locus YDL040C, strain nat1, hits give low values 0.983 | locus YDL074C, strain BRE1, hits give low values 1.03 | locus YDL101C, strain DUN1, hits give low values 1.02 | locus YDL134C, strain PPH21, hits give low values 0.987 | locus YDL185W, strain tfp1, hits give low values 1.01 | locus YDL192W, strain arf1, hits give low values 1.01 | locus YDR001C, strain nth1, hits give low values 0.992 | locus YDR069C, strain doa4, hits give low values 0.998 | locus YDR101C, strain arx1, hits give low values 1.01 | locus YDR137W, strain rgp1, hits give low values 0.968 | locus YDR150W, strain NUM1, hits give low values 1 | locus YDR159W, strain sac3, hits give low values 1.01 | locus YDR162C, strain NBP2, hits give low values 1.01 | locus YDR195W, strain ref2 0.942 | locus YDR297W, strain sur2, hits give low values 0.994 | locus YDR318W, strain mcm21, hits give low values 1.02 | locus YDR334W, strain swr1, hits give low values 0.981 | locus YDR335W, strain msn5, hits give low values 0.987 | locus YDR388W, hits give low values 1.03 | locus YDR392W, strain spt3, hits give low values 0.988 | locus YDR502C, strain sam2, hits give low values 1.02 | locus YEL003W, strain gim4, hits give low values 0.986 | locus YEL037C, strain rad23, hits give low values 0.986 | locus YEL061C, strain CIN8 (second series), hits give low values 0.985 | locus YEL061C, strain CIN8, hits give low values 1 | locus YER015W, strain faa2, hits give low values 0.991 | locus YER016W, strain bim1, hits give low values 0.953 | locus YER110C, hits give low values 1.02 | locus YER111C, strain swi4, hits give low values 0.971 | locus YER155C, strain BEM2 (second series), hits give low values 0.982 | locus YER155C, strain BEM2, hits give low values 0.997 | locus YER167W, strain BCK2, hits give low values 1.01 | locus YFR010W, strain ubp6, hits give low values 1 | locus YGL078C, strain dbp3, hits give low values 1.01 | locus YGL086W, strain mad1, hits give low values 1.02 | locus YGL167C, strain pmr1, hits give low values 0.983 | locus YGL173C, strain kem1, hits give low values 0.985 | locus YGL227W, strain vid30, hits give low values 0.984 | locus YGL240W, strain doc1, hits give low values 1.02 | locus YGL248W, strain PDE1, hits give low values 1.04 | locus YGL253W, strain hxk2, hits give low values 0.979 | locus YGR078C, strain PAC10, hits give low values 1.01 | locus YGR135W, strain pre9, hits give low values 1.03 | locus YGR229C, strain SMI1, hits give low values 1.01 | locus YGR252W, strain gcn5, hits give low values 1.02 | locus YHR013C, strain ard1, hits give low values 0.952 | locus YHR027C, strain rpn1, hits give low values 0.976 | locus YHR030C, strain SLT2, hits give low values 1 and 0.996 | locus YHR079C, strain IRE1 (second series), hits give low values 1.02 | locus YHR079C, strain IRE1, hits give low values 0.987 | locus YHR094C, strain hxt1, hits give low values 1.01 | locus YHR129C, strain ARP1, hits give low values 1 | locus YHR142W, strain chs7, hits give low values 0.977 | locus YHR200W, strain rpn10, hits give low values 1.02 | locus YIL066C, strain RNR3, hits give low values 1 | locus YIL073C, strain SPO22, hits give low values 1.04 | locus YIL125W, strain kgd1, hits give low values 1.01 | locus YIR030C, strain dcg1, hits give low values 1.02 | locus YJL092W, strain hpr5, hits give low values 0.986 | locus YJL095W, strain BCK1 (second series), hits give low values 0.996 | locus YJL095W, strain BCK1, hits give low values 1.05 and 0.998 | locus YJL115W, strain asf1, hits give low values 0.978 | locus YJL129C, strain trk1, hits give low values 0.956 | locus YJL134W, strain LCB3, hits give low values 1.01 | locus YJL154C, strain vps35, hits give low values 0.968 | locus YJL164C, strain tpk1, hits give low values 0.988 | locus YJL166W, strain qcr8, hits give low values 1.01 | locus YJL168C, strain set2, hits give low values 1.02 | locus YJL187C, strain SWE1 (second series), hits give low values 1.01 | locus YJL187C, strain SWE1, hits give low values 0.987 | locus YJR043C, strain POL32, hits give low values 1.03 | locus YJR066W, strain TOR1, hits give low values 0.901
